PubChem BioAssay AID1159580 (chemical genetic matrix, 2015)
Where “and” joins values, the source holds several entries; their conditions need not be identical. Equal entries are not always repeated. The campaign covered roughly 5,500 compounds. About 2,000 (36%) were called active. About 18% were inconclusive and are not listed. Cut-off read from the data, not from the text of the source: active = normalized growth mostly below about 0.91 (no sharp cut-off); inconclusive = no clear call, values can overlap the other calls; inactive = mostly above about 0.92. The list shows a part of the results.

Experiment: chemical genetic growth profiling, strain panel (AID 1159580);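 note: tested at 20 µM; growth read once vehicle control cultures reached saturation at 30 °C; 1 = growth at the plate median or of vehicle wells; lower values mean less growth of the strain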
Details: S. cerevisiae deletion strains, growth OD

Measured: normalized growth

COc1cc2c(cc1OC)-c1cc3ccc(OC)c(OC)c3c[n+]1CC2
inactive: locus YAL013W, strain DEP1, active compounds read low 0.993 | locus YAL021C, strain ccr4, active compounds read low 0.988 | locus YAL026C, strain drs2, active compounds read low 0.987 | locus YAL030W, strain snc1, active compounds read low 0.988 | locus YBL061C, strain skt5, active compounds read low 0.988 | locus YBR009C, strain hhf1, active compounds read low 0.984 | locus YBR021W, strain FUR4, active compounds read low 0.977 and 1.02 | locus YBR023C, strain chs3, active compounds read low 0.983 | locus YBR171W, strain sec66, active compounds read low 0.971 | locus YBR229C, strain ROT2, active compounds read low 0.979 and 1 | locus YBR231C, strain swc5, active compounds read low 0.981 | locus YBR279W, strain paf1, active compounds read low 0.979 | locus YCL011C, strain gbp2, active compounds read low 0.991 | locus YCL016C, strain dcc1, active compounds read low 0.978 | locus YCL029C, strain bik1, active compounds read low 0.991 and 1.01 | locus YCL061C, strain MRC1, active compounds read low 0.989 | locus YCL069W, strain vba3, active compounds read low 0.988 | locus YCR088W, strain abp1, active compounds read low 0.98 | locus YDL005C, strain med2, active compounds read low 0.975 | locus YDL035C, strain GPR1, active compounds read low 1.1 and 0.985 | locus YDL040C, strain nat1, active compounds read low 0.988 | locus YDL074C, strain BRE1, active compounds read low 1.05 and 1.02 | locus YDL101C, strain DUN1, active compounds read low 0.982 and 1.03 | locus YDL134C, strain PPH21, active compounds read low 0.989 and 0.983 | locus YDL185W, strain tfp1, active compounds read low 0.988 and 1.03 | locus YDL192W, strain arf1, active compounds read low 0.991 and 1.01 | locus YDR001C, strain nth1, active compounds read low 0.982 | locus YDR069C, strain doa4, active compounds read low 0.976 | locus YDR101C, strain arx1, active compounds read low 0.985 and 1.02 | locus YDR137W, strain rgp1, active compounds read low 0.97 | locus YDR150W, strain NUM1, active compounds read low 0.992 and 1.01 | locus YDR159W, strain sac3, active compounds read low 0.999 | locus YDR162C, strain NBP2, active compounds read low 1.01 and 1 | locus YDR195W, strain ref2 0.921 | locus YDR297W, strain sur2, active compounds read low 0.984 | locus YDR318W, strain mcm21, active compounds read low 0.987 and 1.01 | locus YDR334W, strain swr1, active compounds read low 0.986 | locus YDR335W, strain msn5, active compounds read low 0.99 | locus YDR388W, active compounds read low 0.99 and 1.02 | locus YDR392W, strain spt3, active compounds read low 1.01 | locus YDR502C, strain sam2, active compounds read low 0.985 and 1.01 | locus YEL003W, strain gim4, active compounds read low 0.99 | locus YEL037C, strain rad23, active compounds read low 0.987 | locus YEL061C, strain CIN8 (second series), active compounds read low 0.967 | locus YEL061C, strain CIN8, active compounds read low 0.99 and 1.01 | locus YER015W, strain faa2, active compounds read low 0.989 | locus YER016W, strain bim1, active compounds read low 0.987 | locus YER110C, active compounds read low 0.983 and 1.02 | locus YER111C, strain swi4, active compounds read low 0.97 | locus YER155C, strain BEM2 (second series), active compounds read low 0.909 | locus YER155C, strain BEM2, active compounds read low 0.994 and 1.01 | locus YER167W, strain BCK2, active compounds read low 0.977 and 0.997 | locus YFR010W, strain ubp6, active compounds read low 0.969 | locus YGL078C, strain dbp3, active compounds read low 0.991 and 1.01 | locus YGL086W, strain mad1, active compounds read low 0.952 and 0.998 | locus YGL167C, strain pmr1, active compounds read low 0.981 | locus YGL173C, strain kem1, active compounds read low 0.98 | locus YGL227W, strain vid30, active compounds read low 0.974 | locus YGL240W, strain doc1, active compounds read low 0.969 | locus YGL248W, strain PDE1, active compounds read low 0.983 and 1.02 | locus YGL253W, strain hxk2, active compounds read low 0.996 | locus YGR078C, strain PAC10, active compounds read low 1.01 | locus YGR135W, strain pre9, active compounds read low 1 and 1.01 | locus YGR229C, strain SMI1, active compounds read low 1.02 | locus YGR252W, strain gcn5, active compounds read low 0.952 and 1.02 | locus YHR013C, strain ard1, active compounds read low 0.966 | locus YHR027C, strain rpn1, active compounds read low 0.975 | locus YHR030C, strain SLT2, active compounds read low 0.989 and 1.04 and 1 | locus YHR079C, strain IRE1 (second series), active compounds read low 0.991 and 1.02 | locus YHR079C, strain IRE1, active compounds read low 1.03 | locus YHR094C, strain hxt1, active compounds read low 0.991 and 1.02 | locus YHR129C, strain ARP1, active compounds read low 0.987 and 1.01 | locus YHR142W, strain chs7, active compounds read low 1.02 | locus YHR200W, strain rpn10, active compounds read low 0.987 and 1 | locus YIL066C, strain RNR3, active compounds read low 0.973 and 0.985 | locus YIL073C, strain SPO22, active compounds read low 0.95 and 1.04 | locus YIL125W, strain kgd1, active compounds read low 0.996 and 1.01 | locus YIR030C, strain dcg1, active compounds read low 0.989 and 1.01 | locus YJL092W, strain hpr5, active compounds read low 0.979 | locus YJL095W, strain BCK1 (second series), active compounds read low 0.973 | locus YJL095W, strain BCK1, active compounds read low 1 and 1.02 and 1.05 | locus YJL115W, strain asf1, active compounds read low 0.975 | locus YJL129C, strain trk1, active compounds read low 0.96 | locus YJL134W, strain LCB3, active compounds read low 0.97 and 1 | locus YJL154C, strain vps35, active compounds read low 0.98 | locus YJL164C, strain tpk1, active compounds read low 0.98 | locus YJL166W, strain qcr8, active compounds read low 0.974 | locus YJL168C, strain set2, active compounds read low 0.989 and 1.02 | locus YJL187C, strain SWE1 (second series), active compounds read low 0.997 and 1.05 | locus YJR043C, strain POL32, active compounds read low 0.998 and 0.991 | locus YJR066W, strain TOR1, active compounds read low 0.965
